From PubChem BioAssay AID1422 (Emory University Molecular Libraries Screening Center, 2008) come the findings set out here.

The whole screen tested about 260,000 compounds, of which about 1,300 (0.5%) were called active. This excerpt belongs to a sample that is enriched for actives. A number with no mark means an inactive call.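 The calls were made as follows: active = percent inhibition above 40 after rounding to a whole number; inactive = the rest.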

Sequence of Prostaglandin E2 receptor EP2 subtype (Homo sapiens) (P43116 whole entry, looked up): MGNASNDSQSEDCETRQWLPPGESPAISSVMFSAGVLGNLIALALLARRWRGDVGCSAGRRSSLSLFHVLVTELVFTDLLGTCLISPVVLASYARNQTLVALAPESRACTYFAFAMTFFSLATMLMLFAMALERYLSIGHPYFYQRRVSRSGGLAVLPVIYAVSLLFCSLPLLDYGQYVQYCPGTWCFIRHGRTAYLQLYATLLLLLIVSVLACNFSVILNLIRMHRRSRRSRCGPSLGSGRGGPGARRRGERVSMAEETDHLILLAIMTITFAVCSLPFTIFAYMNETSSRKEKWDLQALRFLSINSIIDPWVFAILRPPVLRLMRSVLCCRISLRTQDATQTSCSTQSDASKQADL

This assay addresses Prostaglandin E2 receptor EP2 subtype (Homo sapiens) (UniProt P43116). Briefly: human EP2 receptor antagonists, primary screen, TR-FRET cAMP, C6 glioma cells (AID 1422).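 Also: rat C6 glioma host cells with rolipram phosphodiesterase inhibitor present; the protocol text gives 20 µM as final concentration.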 To be noted: C6 glioma cells expressing human EP2, cAMP TR-FRET; at 25 µM; hits give high values; cells stimulated with saturating PGE2. (In general: TR-FRET usually uses a lanthanide donor and a delayed reading to cut background.)
By inhibition is commonly meant the drop in the measured response relative to a control, in per cent. For the compound `COc1cccc(/C=N/Nc2ncc(C(F)(F)F)cc2Cl)c1O`, the inhibition is 4.36%.

Regarding `Cc1cccc2cc(CN(Cc3cccs3)Cc3nnnn3C3CCCCC3)c(=O)[nH]c12`, the inhibition is 2.93%.

Turning to `O=c1oc2ccccc2cc1-c1csc(Nc2ccc(O)cc2)n1`, the inhibition is 4.13%.

With `Cc1cc(Cl)ccc1OCC(=O)Oc1c(Cl)c(Cl)c(Cl)c(Cl)c1Cl`, the inhibition was 50.2% (active).

Consider `CCOc1ccccc1NC(=O)CSc1nnnn1-c1ccc(F)cc1`, for which the inhibition was 10.9%.

`Clc1ccc(Nc2nc3nonc3n3nnnc23)cc1`: the inhibition is 91.1% (active).

Regarding `CC1CCN(C(=O)CSc2nc3ccccc3n2Cc2ccccc2)CC1`, the inhibition is 11.6%.

Regarding `Cc1nc(NC(=O)c2sc3nc4c(C)cccc4cc3c2N)sc1C`, the inhibition was 19.7%.

Consider `Cc1ncc([N+](=O)[O-])n1Cc1nnc(N)s1`, for which the inhibition is 11.5%.

Consider `CC(C)n1c(SCC(=O)N(Cc2ccccc2)C(C)(C)C)nc2c1c(=O)n(C)c(=O)n2C`, for which the inhibition was 9.83%.

As to `CC1(C)CC2CC(C)(CN2C(=O)c2ccc(Cl)cc2)C1` (stereo not drawn), the inhibition was 13.4%.

On to `C=C(C)Cn1c(N2CCC(C)CC2)nc2c1c(=O)[nH]c(=O)n2C`, for which the inhibition is 10.2%.

Regarding `CC(C)C(NC(=O)OCc1ccccc1)C(=O)OCC(=O)N1C(C)CCCC1C` (stereo not drawn), the inhibition was 12.2%.

Regarding `N#CC1=C(N)Oc2cc(O)ccc2C1C1CCCCC1` (stereo not drawn), the inhibition was 7.43%.

Turning to `O=c1cc(CSc2nnc(Cn3nnc4ccccc43)o2)c2ccccc2[nH]1`, the inhibition was 7.33%.

`O=S(=O)(O)c1ccc(O)c2ncccc12.O=S(=O)(O)c1ccc(O)c2ncccc12.[Zn]`: the inhibition is 45.1% (active).

`Cc1ccc(CNS(=O)(=O)c2cccc(S(=O)(=O)N3CCCC3)c2)cc1`: the inhibition was 10.8%.

`O=c1[nH]c2ccccc2n2c(-c3ccccc3)nnc12`: the inhibition is 82.1% (active).

As to `CCCc1[nH]nc2c1C(c1ccc(Br)s1)C(C#N)=C(N)O2` (stereo not drawn), the inhibition was 51.9% (active).

Turning to `Cc1ccc2[nH]c(=O)c(CN(Cc3ccccc3Cl)C(=O)N3CCCC3)cc2c1`, the inhibition is 11.3%.

Take `O=[N+]([O-])c1cc([N+](=O)[O-])c2cccnc2c1O`: the inhibition was 7.12%.

Regarding `C/C(Cl)=C\CSc1nc(N2CCOCC2)c2c(c1C#N)CC(C)(C)OC2`, the inhibition is 9.2%.

Take `Cc1ccc(NC=C2C(=O)OC(C)(C)OC2=O)cc1Cl`: the inhibition was 10%.

For `CCc1cc2cc3c(cc2nc1SCC(=O)Nc1ccccc1Br)OCCO3`, the inhibition was 8.66%.

For `Cc1cccc2cc(CN(Cc3ccco3)S(=O)(=O)c3cccc4nsnc34)c(=O)[nH]c12`, the inhibition was 24.1%.

For `CCOc1ccc2[nH]c(=O)c(CN(Cc3ccc4c(c3)OCO4)C(=O)Nc3ccc(C)cc3)cc2c1`, the inhibition is 10.3%.

On to `Cc1cccc2c(C(=O)Nc3cccc(C(=O)N4CCCCC4)c3)cc(=O)[nH]c12`, for which the inhibition is 4.42%.

For the compound `Cc1ccc(N(CC(=O)N2CCC(C(N)=O)CC2)S(C)(=O)=O)cc1C`, the inhibition is 15.2%.
